# Test results reported in PubChem BioAssay (EPA / NIEHS).
# Calls of active or inactive are those of the source. How the source made its calls: active means hit-call score of the fitted dose curve at least 0.9, where 1 is the maximum; inactive means score below 0.9.
# Read-out: growth arrest and DNA damage 45 (GADD45A), GADD45A (gene 1647)
# Assay: LTEA_HepaRG_GADD45A: Life Technologies and Expression Analysis (LTEA) Assay for growth arrest and DNA damage 45 (GADD45A) using HepaRG (AID 2283458)
# Conditions: mRNA level, 48 h; actives raise or lower the signal
# Procedure: LTEA_HepaRG is a cell based, multiplexed-readout assay that uses HepaRG, a human liver cell line, with measurements taken at 48 hours after chemical dosing on a 96-well plate.LTEA_HepaRG_GADD45A is one of 102 assay component(s) measured in the LTEA HepaRG cell culture assay. It is a marker of Oxidative Stress.Data from the assay component LTEA_HepaRG_GADD45A was analyzed into 1 endpoint. This assay endpoint, LTEA_HepaRG_GADD45A, was analyzed with bidirectional fitting relative to DMSO as the negative control and baseline of activity. Using a type of inducible reporter, measures of mRNA induction for gain or loss-of-signal activity can be used to understand regulation of transcription factor activity. To generalize the intended target to other relatable targets, this assay endpoint is annotated to the cell cycle intended target family, where the subfamily is Oxidative Stress.
# A total of 1060 chemcials from the ToxCast library were tested in eight-point concentration-response experiments. Cell culture and cytotoxicity assays were conducted at Thermo Fisher Scientific's Custom Services facility (Madison, WI). A single lot of human HepaRG cells (Thermo Fisher Scientific, Frederick, MD) was used for the cell culture experiments. 96-well format collagen type I coated plates of human HepaRG cells were prepared using established methods. Briefly, cryopreserved HepaRG cells were thawed, plated at a density of approximately 100,000 cells/well in HepaRG Thaw, Plate, and General Purpose media (HPRG770, Thermo Fisher Scientific), and incubated for 48 hours. 0.5% DMSO was selected as vehicle control to balance the requisite need of DMSO in HepaRG cultures to maintain differentiation (for example, baseline metabolism, proportions of hepatocytes vs. cholangiocytes), while enabling further hepatic receptor pathway activation (for example, PXR and CAR) in response to chemical exposure. 48 hours after plating, the culture medium was replaced with HepaRG Serum-Free Incudtion Media. Cells were exposed to each test chemical in duplicate and maintained in CO2 incubators for another 48 hours. Chemical plates were thawed to room temperature and 200x concentrations of treatment groups were prepared. 8-point conentration-reponse curves were made with the highest exposure at 100 uM, followed by half-log dilutions, all in 0.5% DMSO. Each test plate contained variouse controls, induction positive controls (1mM phenobarbital), cytotoxicity positive controls ([…] aflatoxin B1), vehicle controls (0.5% DMSO), and total lysis controls (0.5% DMSO). Cell morphology images were taken using an Essen IncuCyte FLR automated microscope, with six 96-well plates imaged in about 24 minutes. Images were captured and exported and JPEG files. Spent culture media was transfered to black-well plates for the LDH assay, and remaining media was sorted at -80 C for later use. Cells were treated with RLT buffer and frozen until shipped for gene expression analysis. Total RNA was isolated from the cell suspension in 75 uL of Buffer RLT (Qiagen, Germantown, MD 20874) by Quintiles/Expression Analysis (Durham, NC) using a custom isolation procedure. Total RNA from each plate well was transferred to a preamplification plate. Fluidigm's 96.96 Dynamic ArrayTM (Fluidigm, Amsterdam, the Netherlands) technology was used for gene expression analyses by quantitative reverse transcription polymerase chain reaction (qRT-PCR, performed by Quintiles/Expression Analysis, Durham, NC)89. Standard TaqManTM Assays (Applied Biosystems/ThermoFisher Scientific, Foster City, CA) were used to assess the expression of 93 genes selected based on their selectivity and sensitivity to important hepatic receptors known to be modulated by environmental chemicals; importance in human hepatocyte functionality; and hepatotoxicity. […]
SMILES,outcome,AC50
Oc1ccc2c(c1)OC[C@@H](N1CCC(O)(c3ccc(F)cc3)CC1)[C@H]2O,inactive,–
COCCOCCOC,–,0.998 µM (active)
c1cc(-c2ccncc2)ccn1,inactive,–
CC(=O)OC/C=C(\C)CCC=C(C)C,inactive,–
CCCCCCCCCCCCCCCC,inactive,–
Cc1ccccc1Cl,inactive,–
COc1ccc2c(c1)c(CC(=O)O)c(C)n2C(=O)c1ccc(Cl)cc1,inactive,–
CCCCCCCCCCCCCCCCCC(=O)O,inactive,–
Cc1cccc(Nc2cc(Cl)nc(SCC(=O)O)n2)c1C,inactive,–
NC(=O)Cn1c(=O)cc(CCN2CCN(c3nccc4sccc34)CC2)c2ccc(F)cc21,inactive,–
C=CCOC(=O)c1ccccc1C(=O)OCC=C,inactive,–
CNCc1cc(F)ccc1Oc1ccc(Cl)c(Cl)c1,inactive,–
CNC(=O)[C@H]1O[C@@H](n2cnc3c(NCc4cc(Cl)ccc4OCc4cc(C)no4)ncnc32)[C@H](O)[C@@H]1N,inactive,–
CCCCCCOCCO,inactive,–
Cc1ccc2ncccc2c1,inactive,–
CC=Cc1ccc(O)c(OC)c1,inactive,–
CC1(C)CC(N=C=O)CC(C)(CN=C=O)C1 (stereo not given),inactive,–
CCCCCCCCCCCCCO,inactive,–
C1CCC(SSC2CCCCC2)CC1,inactive,–
Cc1ccc(N(C)C)cc1,inactive,–

SMILES,outcome,AC50
CCCCCCCCCCCC(=O)OC,inactive,–
CCCCCC(=O)O,inactive,–
Cc1nc(-c2ccc3c(c2)CCN(CCC2CCC(NC(=O)/C=C/c4ccc(F)cc4)CC2)CC3)no1 (stereo not given),inactive,–
C=CCc1ccc(O)c(OC)c1,inactive,–
Cc1c(C(=O)O)c(O)cc2c1C(=O)c1c(O)c([C@@H]3O[C@H](CO)[C@@H](O)[C@H](O)[C@H]3O)c(O)c(O)c1C2=O,inactive,–
Nc1ccc2c(c1)C(=O)c1ccccc1C2=O,inactive,–
CCCCOC(=O)CCCCCCCCC(=O)OCCCC,inactive,–
COC(=O)c1ccc(O)cc1,inactive,–
CCCc1cc(=O)[nH]c(=S)[nH]1,inactive,–
CC(C)(C)c1cc(O)c(C(C)(C)C)cc1O,–,50 µM (active)
CC(=O)Oc1ccccc1C(=O)O,inactive,–
CCOC(=O)C(C)(C)Oc1ccc(Cl)cc1,inactive,–
CC1=C(/C=C/C(C)=C/C=C/C(C)=C/CO)C(C)(C)CCC1,inactive,–
COc1cc(-c2nc(NC(=O)c3cc4cc(C)cc(C)c4n3CC(=O)O)sc2CCC2CCCCC2)c(OC)cc1Cl,–,15.2 µM (active)
OC[C@@H](O)[C@@H](O)[C@H](O)[C@H](O)CO,inactive,–
CC(CO)OC(C)CO (stereo not given) (tested in a mixture with another compound),inactive,–
COc1cc(C=O)ccc1O,inactive,–
Cc1cc(=O)[nH]c(=S)[nH]1,inactive,–
O=c1c(O)c(-c2ccc(O)c(O)c2)oc2cc(O)cc(O)c12,inactive,–
O=C(N[C@@H](Cc1ccccc1)[C@@H](O)C(=O)N1C[C@@H](O)[C@@H](O)C1)c1cc2cc(Cl)ccc2[nH]1,inactive,–
